# Screening data as filed in PubChem.
# Rows were chosen to be rich in hits. Some 3.2% of all compounds tested hit in one or more screens of this group.
# RE007 growth inh: less growth of the S. pombe RE007 Vpr strain; S. pombe RE007 Vpr strain, BacTiter-Glo ATP luminescence, 24 h; Potency, µM (titrated, usually from 92.2 µM), for inactives: at the top dose activity change, negative = less growth, hits mostly inhibitors; 0.21% of 360,000 active; AID 651644; active = well fitted falling curve with a large enough effect; inconclusive = small, poorly fitted or top-dose-only effect; inactive = no such curve, though single readings can be large or run the other way; note: nearly all actives have a fitted effect of over 50% in size
#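 Fission yeast strain RE007, carrying one chromosomally integrated HIV-1 vpr copy, was seeded at OD 0.01 in PMG+AL medium with 23 nL pinned compound. After 24 h at 30 °C and 99% humidity, viability was read by BacTiter-Glo luminescence.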
# Sm TGR block: S. mansoni TGR enzyme inhibition | purified TGR, DTNB reduction, TNB absorbance 405 nm | Potency, µM (titrated, usually from 114 µM), for the others: at the highest dose activity change, negative = inhibition, hits mostly inhibitors | 3% of 360,000 active; note: nearly all actives have a fitted effect of over 60% in size
#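 First, TGR (20 nM dispensed) and NADPH were mixed with compound. Second, a 15 min room-temperature incubation followed. Third, further NADPH and then DTNB were added to start the reaction. Finally, TNB absorbance was monitored kinetically.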
# Tb PYK inh: inhibitors of Trypanosoma brucei pyruvate kinase; Q57TT1; TbPYK enzyme, Kinase-Glo Plus ATP luminescence, 45 min; Potency, µM (doses to about 76.8 µM), for inactives: at the highest dose activity, negative = inhibition, usual class: inhibitors; 0.12% of 410,000 active; note: nearly all actives have a fitted effect of over 50% in size
#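 Activity of T. brucei pyruvate kinase was followed by Kinase-Glo Plus luminescence after the enzyme reacted 45 min at room temperature with 130 uM ADP (final) and substrate. Test compounds were added before ADP at multiple concentrations.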
# LmPK inh: inhibitors of Leishmania mexicana pyruvate kinase; Q27686; Potency, µM (series often up to 57.5 µM), for inactives: at the highest dose activity change, negative = inhibition, hits mostly inhibitors; 0.37% of 290,000 active; AID 1721; purified LmPK, Kinase-Glo ATP luminescence, 1 h
# Target sequence (Q27686 whole entry, looked up): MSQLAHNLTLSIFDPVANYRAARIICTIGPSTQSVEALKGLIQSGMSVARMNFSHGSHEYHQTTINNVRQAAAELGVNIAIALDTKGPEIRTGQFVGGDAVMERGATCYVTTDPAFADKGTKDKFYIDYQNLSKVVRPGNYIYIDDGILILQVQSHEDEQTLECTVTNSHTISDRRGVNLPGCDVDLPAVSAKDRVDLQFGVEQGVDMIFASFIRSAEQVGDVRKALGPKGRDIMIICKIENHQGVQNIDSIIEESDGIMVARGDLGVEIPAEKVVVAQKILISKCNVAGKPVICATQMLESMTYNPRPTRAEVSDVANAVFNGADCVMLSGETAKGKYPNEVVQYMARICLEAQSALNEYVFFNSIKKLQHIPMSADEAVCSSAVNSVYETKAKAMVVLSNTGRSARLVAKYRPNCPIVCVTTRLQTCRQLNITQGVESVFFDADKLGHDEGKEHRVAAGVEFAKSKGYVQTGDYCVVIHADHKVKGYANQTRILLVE
#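 Purified LmPK (0.1 nM) converted ADP (0.1 mM) to ATP with PEP (0.5 mM) in imidazole buffer pH 7.2 with KCl and MgCl2, 1 h at room temperature. ATP was read by Kinase-Glo luminescence; data normalized to uninhibited and no-enzyme controls.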
# AMA1 RON2 block: disrupts binding of P. falciparum AMA1 to RON2 | AlphaScreen AMA1-biotinylated RON2 peptide binding | Potency, µM (top dose mostly 58.2 µM), for the others: top-dose activity change, negative = inhibition, hits mostly inhibitors | 0.2% of 360,000 active;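 note: 0% = vehicle wells and -100% = peptide control; nearly all actives have a fitted effect of over 45% in size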
#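 AMA1 (3D7) with his tag at 25 nM final met compounds first, then biotinylated RON2 peptide at 25 nM; detection used donor plus acceptor beads, 10 µg/mL apiece, read by AlphaScreen after 30 min at room temperature.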
# The depositor's hits bear a star; ? = inconclusive; . = not tested or not shown; [ ] = dose if it differs, or a comment. Unless noted, calls come from the whole dose curve; as a rule, active = well fitted curve in the direction sought with a large enough effect; inconclusive = small, poorly fitted or top-dose-only effect, or another doubt; inactive = no such curve, though single readings can be large; an effect the other way counts as inactive or inconclusive. Unless noted, % is set by controls: 0 for no effect and ±100 for the full control effect; potency is the fitted concentration of half-maximal effect.
SMILES,RE007 growth inh,Sm TGR block,Tb PYK inh,LmPK inh,AMA1 RON2 block
S=C(Nc1ccccc1Cl)Nc1ccc(Cl)cc1Cl,-3.2%,25.1µM*,-4.0%,-3.2%,1.2%
O=C(/C=C/c1ccco1)Nc1ccc(F)cc1,.,7.08µM*,1.4%,.,.
CCOc1cc(C(C(=O)NCC2CCCO2)N(C(=O)Cn2nnc3ccccc32)c2ccc(OC)c(OC)c2)ccc1O (centres undefined),-3.6%,31.6µM*,3.6%,0.8%,-1.1%
CC(C)CCN1C(=O)c2ccccc2CC1(C)C(=O)NC1CCCCC1 (centres undefined),.,3.9%,3.5%,.,.
NC(=S)Nc1ccc(Cl)cc1Cl,-21.8%,-25.0%,-3.0%,4.2%,-2.0%
c1ccc(-c2csc3ncnc(N4CCN(Cc5ccc6c(c5)OCO6)CC4)c23)cc1,-4.4%,17.8µM*,1.3%,-2.2%,-4.9%
CCc1nn(CC(=O)N(C)Cc2ccccc2)c(=O)c2cc3sccc3n12,.,-1.2%,0.6%,.,.
CC(=O)c1c(C)[nH]c(C(=O)CSc2nnc(-c3ccco3)n2Cc2ccccc2)c1C,10.2%,39.8µM*,-3.9%,4.1%,-3.8%
FC(F)(F)c1cccc(NC(=S)Nc2cccc(NC(=S)Nc3cccc(C(F)(F)F)c3)n2)c1,-15.6%,-18.4%,-3.2%,7.4%,76.7%
CC1CCCN(c2cc(N(C)CCO)c([N+](=O)[O-])c3nonc23)C1 (centres undefined),4.8%,3.1%,2.4%,2.4%,-13.9%
CCOC(=O)C1=C(O)/C(=C\c2ccc(CNC(=O)C(=O)Nc3ccc(C)c(C)c3)o2)N=C1C,.,39.8µM*,.,1.2%,.
Nc1ccc(C(=O)Nc2cccc3ncccc23)cc1,15.0%,1.4%,-0.3%,-0.4%,14.7%
CCS(=O)(=O)N1CCc2cc(C(=O)Nc3ccc(OC)cc3OC)ccc21,.,-2.2%,-3.0%,.,.
O=S(=O)(c1cccc(F)c1)N1CCC(Oc2ccc(-n3cnnn3)cc2)CC1,.,6.8%,-0.2%,.,.
CCc1ccc(NC(=O)CN2C(=O)C(c3ccc(Cl)cc3)=NC23CCCCC3)cc1,.,11.3%,1.0%,.,.
CCCC(=O)NC1=C(Cl)C(=O)c2ccccc2C1=O,7.08µM*,.,?,.,15.3%
C=CCOc1c(Cl)cc(CNc2ccc(C)c(Cl)c2)cc1OC,.,15.3%,.,3.5%,.
O=C(N/N=C\c1coc2ccccc2c1=O)c1ccco1,4.4%,28.2µM*,5.6%,-11.4%,6.2%
CCS(=O)(=O)c1ncc(Cl)c(C(=O)Nc2ccccc2)n1,.,7.94µM*,5.7%,.,.
COc1cc(C2Oc3ccccc3C=C2[N+](=O)[O-])cc(OC)c1OC (centres undefined),4.9%,31.6µM*,-16.9%,3.2%,?
CN(C)c1ccc(CNC(=O)C2(C)Cc3c(-c4ccccc4)ccnc3O2)cc1 (centres undefined),6.5%,.,-10.4%,.,28.2µM*
Cc1ccnc(NC(c2ccccn2)c2c(C)[nH]c3ccccc23)c1 (centres undefined),-5.0%,0.282µM*,66.7%,2.1%,4.5%
S=C(NCCNC(=S)Nc1ccccc1Cl)Nc1ccccc1Cl,9.2%,0.0%,1.3%,0.5%,36.7%
O=C(CC(c1cccs1)N1Cc2ccccc2C1=O)Nc1ccccc1 (centres undefined),.,-1.5%,-2.0%,.,.
CC(=O)N1CCN(C(=O)c2ccc(-c3cccc(C(F)(F)F)c3)o2)CC1,-25.9%,31.6µM*,1.5%,.,-6.2%
O=C1C(=O)N(C2CCS(=O)(=O)C2)C(c2cccc(O)c2)/C1=C(/O)c1ccc(Cl)cc1 (centres undefined),4.4%,56.2µM*,-1.0%,4.6%,-3.1%
COc1ccc(CNC(=O)CCC(=O)N2CC3CCCN3c3ccccc32)cc1 (centres undefined),.,2.1%,0.7%,.,.
Oc1c(/C=N/c2ccccn2)sc2ccccc12,-15.3%,?,-19.3%,6.31µM*,-3.3%
Cc1cccc(NCCC(=O)c2ccc([N+](=O)[O-])cc2)c1C,35.5µM*,.,5.8%,5.3%,-3.8%
Cc1ccc(Nc2nc3ccc(C)cc3nc2-n2nc(C)cc2C)c(C)c1,.,9.7%,3.5%,.,.
